Experimental data as given in the emibetuzumab library of Makowski et al. (2022).
Some of the results follow. How many sequences the whole screen found active is unknown.

B1: VH:VL chains; a variant is named by its letters at X, in order (parent)
chain 1: QVQLVQSGAEVKKPGASVKVSCKASGYTFTDYXMHWVRQAPGQGLEWMGXVNPNXXXTTYNQKFEGRVTMTTDTSTSTAYMELRSLRSDDTAVYYCARXNXLDXWGQGTTVTVSS
chain 2: DIQMTQSPSSLSASVGDRVTITCSVSSSVSSIYLHWYQQKPGKAPKLLIYSTSNLASGVPSRFSGSGSGTDFTLTISSLQPEDFATYYCQVYSGYPLTFGGGTKVEIK

Variants of: B1
Experiment: yeast display scFab, FACS + sequencing
Settings: with MET
Method in brief: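 Antigen binding was called positive for sequences present in both antigen-positive samples and negative for those present only in the input. These calls came from deep sequencing, in two replicates, of round-3 sorted and input populations from a heavy-chain CDR mutant scFab yeast surface library. The library was first enriched twice magnetically on HGFR-Fc-coated Protein A beads and then by FACS, gating the top 50% antigen-positive cells after 3 h labelling at room temperature with 1 nM HGFR-Fc plus anti-Myc in PBSB with 1% milk.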

| Variant | antigen binding call |
| --- | --- |
| VKGRADLV | no binding |
| VKGRGVGY | no binding |
| YKGRGVGY | binds |
| VKGKDVGY | no binding |
| YTGTSDWY | no binding |
| VKGRGAGY | binds |
| VEGRGDGY | no binding |
| YKGRGDWY | binds |
| DEGRGDWY | no binding |
| DAGRGDGY | no binding |
| YKGRGDGY | binds |
| DKEGGDAS | no binding |
| DKEGGDVA | no binding |
| DTAEDFGV | no binding |
| YKGRGAGY | binds |
| VGGTSDVF | no binding |
| DGGKNDGS | no binding |
| DTKRTAGD | no binding |
| YRRRGAGD | binds |

| Variant | antigen binding call |
| --- | --- |
| YRREGAGD | binds |
| YRRRGYGD | binds |
| YRRRGVGS | binds |
| VTGEDDVA | no binding |
| DEGGTDVD | no binding |
| DRGGDDLV | no binding |
| DARGGDVY | no binding |
| YRRRGDGD | binds |
| YRRRGVGD | binds |
| SEARSDVF | no binding |
| DARGGDWV | no binding |
| YRRGASGV | binds |
| ARRGAAGV | no binding |
| YRRGDSGV | binds |
| YAGGDSGV | no binding |
| DRRGDDGV | no binding |
| YTRGAAGV | no binding |
| DARADSLV | no binding |
